IDE inh – inhibits human insulin-degrading enzyme in HEK cells; FAbetaB cleavage, fluorescence polarization; inhibition, % at 5.59 µM; actives 0.41% (n = 320,000); P14735; AID 434962;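 active = percent inhibition above the average of all tested compounds plus 3 SD, set per screening campaign, cut at about 16% in these data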;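 also: IDE supplied by intact live HEK cells; FP after avidin binding of uncleaved biotin substrate so inhibition keeps polarization high; 0% = DMSO wells and 100% = 60 µM reference IDE inhibitor Ii1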
NOD2-RIPK2 inh – inhibitors of human NOD2-RIPK2 interaction | CHO BLA complementation NOD2-RIPK2, CCF4 ratio | inhibition, % at 4.98 µM | actives 0.38% (n = 360,000); in the data active = inhibition above about 21%;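 also: 0% = vehicle only and 100% = reference blocker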
IDE act – activators of human insulin-degrading enzyme in cells | activation, % at 5.96 µM | actives 0.073% (n = 340,000) | HEK cells, FAbeta-B cleavage, fluorescence polarization; 0% vehicle, 100% cell-free pure enzyme wells | P14735 | AID 493087;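 active = activation above the mean of all tested compounds plus 3 SD, set per screening campaign, cut at about 17% in these data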
TLR9-MyD88 block – inhibitors of human TLR9-MyD88 binding; CHO BLA complementation TLR9-MyD88, CCF4 FRET ratio; inhibition, % at 4.98 µM; actives 0.21% (n = 340,000); AID 504734;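 active = inhibition above the mean over all tested compounds plus 3 SD, cut at about 21% in these data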;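 also: 0% = DMSO only wells and 100% = clavulanate BLA inhibitor control wells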
TLR4-MyD88 BLA – TLR4-MyD88 interaction inhibition in cells; HeLa CL3-4 TLR4/MyD88 BLA complementation, FRET ratio; inhibition, % at 8.4 µM; actives 0.18% (n = 200,000); AID 861; in the data active = inhibition above about 25%;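 also: 0% = vehicle and 100% = reference inhibitor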
TLR9-MyD88 conf – confirmation of human TLR9-MyD88 binding inhibitors; CHO TLR9/MyD88 BLA complementation, CCF4 FRET ratio; actives 51% (n = 680); inhibition, % at 4.98 µM; AID 540250; shares compounds with TLR9-MyD88 block;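 active = mean inhibition across three repeats above about 21% taken from the earlier screen, limit read from the data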;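 also: blue over green emission ratio reports constitutive TLR9 MyD88 association via BLA complementation; 0% = DMSO vehicle wells and 100% = clavulanate BLA inhibitor wells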
BLA counter-1 – non-selective beta-lactamase inhibitors in TLR9-MyD88 counter-screen; shares compounds with TLR9-MyD88 block; CHO-BLA cells, CCF4 FRET ratio, BLA reporter; inhibition, % at 4.98 µM; actives 7% (n = 680); AID 540251;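 active = mean inhibition above a 50% cutoff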;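 also: counterscreen of TLR9-MyD88 hits on CMV-driven BLA in CHO-K1 cells; 0% = DMSO alone and 100% = clavulanate blocking BLA; higher means less blue over green ratio so more BLA blockade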
TLR9 CHO cytotox – CHO cell toxicity counter-screen for TLR9-MyD88 inhibitors; shares compounds with TLR9-MyD88 block; TLR9-MyD88 CHO cells cytotoxicity, luminescence; inhibition, % at 4.98 µM; actives 39% (n = 680); in the data active = inhibition above about 11%
NOD2-RIPK2 conf – confirmation of human NOD2-RIPK2 interaction inhibitors; shares compounds with NOD2-RIPK2 inh; CHO cells, NOD2-RIPK2 BLA complementation, CCF4 FRET; inhibition, % at 4.98 µM; actives 70% (n = 1,200); AID 624370;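 active = mean inhibition across replicates above a set limit taken from the earlier primary screen, cut at about 21% in these data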;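 also: 0% = DMSO-only wells and the high end = clavulanate BLA-blocked wells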
BLA counter-2 – NOD2-RIPK2 counterscreen BLA reporter activity. CHO BLA reporter, CCF4 FRET ratio. actives 57% (n = 1,200). inhibition, % at 4.98 µM. shares compounds with NOD2-RIPK2 inh. AID 624371;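 active = mean inhibition above the low-control mean inhibition plus three low-control SD, cut at about 11% in these data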;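 also: 0% = DMSO only wells and 100% = clavulanate high control wells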
* hit, by the source's call; · = no result given; ! = not active in a repeat. Compounds with a hit are over-represented: about 0.86% of the library has one in this group of screens.

SMILES | IDE inh | NOD2-RIPK2 inh | IDE act | TLR9-MyD88 block | TLR4-MyD88 BLA | TLR9-MyD88 conf | BLA counter-1 | TLR9 CHO cytotox | NOD2-RIPK2 conf | BLA counter-2
CCn1c(=O)c([N+](=O)[O-])c(Cl)c2ccccc21 | 1 | 88* | 3 | 44* | 9 | 62* | 9 | 96* | 96* | 22*
N#C/C(=C\c1ccc([N+](=O)[O-])o1)c1nc2ccccc2[nH]1 | 9 | · | · | · | 10 | · | · | · | · | ·
O=C(NCc1ccc2c(c1)OCO2)c1ccccc1Cl | -4 | -4 | 2 | 0 | · | · | · | · | · | ·
COC(=O)CNC(=O)CN1C(=O)N(c2cccc(Cl)c2)C(N(O)C(=O)Nc2cccc(Cl)c2)C1(C)C (stereo not drawn) | -2 | 26* | 4 | 32* | 7 | 8 | 8 | 2 | 14 | 23*
CC1=C(C)C(=O)N(c2ccccn2)C1=O | 1 | -8 | 1 | 8 | -6 | · | · | · | · | ·
CC(=O)Nc1ccc(C(C)=NNC(=O)C2CCCC2)cc1 | · | 4 | · | · | · | · | · | · | · | ·
CC(=O)Nc1ccc(NC(=O)CCc2nc3ccccc3c(=O)[nH]2)cc1 | -2 | -10 | -3 | 1 | -14 | · | · | · | · | ·
O=C(NCCN1C(=O)S/C(=C\c2ccc(Cl)c([N+](=O)[O-])c2)C1=O)C1=COCCO1 | -1 | 39* | 0 | 24* | · | 11 | 2 | 5 | 63* | -2
O=c1oc2ccccc2c(Cl)c1CN1CCCCC1 | 5 | 40* | -4 | 23* | -7 | 75* | 17 | 96* | 95* | 14*
Cn1nc([N+](=O)[O-])nc1Sc1nnnn1-c1cccc(C(=O)O)c1 | -5 | -6 | 7 | -5 | · | · | · | · | · | ·
COc1cc2ccc(=O)oc2c(O[C@@H]2O[C@H](CO)[C@@H](O)[C@H](O)[C@H]2O)c1O | 4 | 45* | 6 | 40* | · | 24*! | 32 | -1 | 49* | 59*
O=C1C=CC2(O[C@H](c3ccccc3)[C@@H](c3ccccc3)O2)[C@H](Sc2ccccc2O)C1 | · | 92* | -11 | 40* | · | 38* | 23 | 100* | 91* | 40*
Nc1c(Cl)cc(-c2[nH]c3cc(C(=O)NCCO)ccc3c(=O)c2O)cc1Cl | 0 | 28* | 5 | 21* | · | 11 | 18 | 5 | 35* | 38*
CN(CCO)c1cc(Sc2nc3ccccc3s2)c2nonc2c1[N+](=O)[O-] | 3 | 91* | -46 | 47* | 9 | 67* | 9 | 99* | 98* | 33*
CN1CCN(c2ccccc2NC(=O)Cc2cn(C)c3ccccc23)CC1 | -1 | 7 | -4 | -10 | -6 | · | · | · | · | ·
COc1ccc2ccccc2c1/C=N/NC(=O)c1sc(N)c(C#N)c1C | 0 | 22* | -1 | 21* | -4 | 8 | 0 | 5 | 3 | 5
CS(=O)(=O)c1ncc(Cl)c(C(=O)Nc2ccc3ccccc3c2)n1 | · | 79* | -2 | 45* | 15 | 51* | 31 | 99* | 72* | 41*
O=C(NC1CCCC1)C(=O)N(Cc1cccnc1)C(C(=O)NCc1ccco1)c1ccccc1F (stereo not drawn) | -3 | -5 | -3 | -10 | 1 | · | · | · | · | ·
Nc1cccc2c1C(=O)N(c1ccccc1)C2=O | 0 | 45* | -1 | 28* | · | 20 | 23 | -5 | 43* | 46*
Cc1ccc(NC(=O)c2ccc([N+](=O)[O-])o2)c(C)c1 | 0 | -2 | 0 | 8 | 10 | · | · | · | · | ·
CCOC(=O)C1CCN(S(=O)(=O)c2c(Cl)ccc3nonc23)CC1 | -2 | 82* | -4 | 43* | · | 39* | 19 | 81* | 78* | 15*
COc1ccc(Cn2c(C)nc3c(c2=O)c2nc4ccccc4nc2n3Cc2ccco2)cc1 | · | 15 | -3 | 3 | · | · | · | · | · | ·
COc1ccc(C(=O)/C=C/C(=O)N(CC(=O)NC2CCCCC2)CC2CCCO2)c(O)c1 (stereo not drawn) | 11 | 87* | -6 | 26* | 23 | 34* | 20 | 97* | 93* | 22*
O=C(Nc1cccc(-c2nnc(-c3ccco3)o2)c1)c1ccccc1 | -3 | -3 | · | · | -3 | · | · | · | · | ·
COc1ccc(C(=O)NCC(=O)N/N=C/C=C/c2ccccc2)cc1OC | -2 | -7 | 7 | 3 | -8 | · | · | · | · | ·
SMILES | IDE inh | NOD2-RIPK2 inh | IDE act | TLR9-MyD88 block | TLR4-MyD88 BLA | TLR9-MyD88 conf | BLA counter-1 | TLR9 CHO cytotox | NOD2-RIPK2 conf | BLA counter-2
COc1ccc2nc(C)cc(N/N=C/c3ccc(F)cc3)c2c1 | -1 | 49* | 4 | 23* | · | 26* | 38 | 19* | 67* | 68*
CCOC(=O)n1c(=O)n(Cc2c(Cl)cccc2Cl)c2ccccc21 | 0 | 23* | 1 | 24* | 9 | 9 | 12 | 0 | 29* | 27*
Oc1ccc(/C=C/c2ccc3cccc(O)c3n2)cc1Br | 6 | 27* | -12 | 27* | · | 10 | 14 | 2 | 39* | 47*
COc1ccc(NC(=O)Cn2nnc(C(=O)NCc3ccco3)c2N)c(OC)c1 | -2 | -10 | -1 | 9 | 0 | · | · | · | · | ·
O=C(O)c1cc(N2CCCCC2)nc2ccccc12 | · | 0 | · | · | · | · | · | · | · | ·
CN(C)CCCN(C(=O)CCOc1ccccc1)c1nc2c(F)cccc2s1 | · | 48* | -2 | 22* | 19 | 3 | 3 | 68* | 27* | 0
O=C(O)c1cccc(-n2cccc2/C=C2\NC(=O)N(Cc3ccc(F)cc3)C2=O)c1 | 2 | 0 | 2 | -9 | 6 | · | · | · | · | ·
CCN(CC)c1ccc(NC(=O)c2[nH]c(C)c(C(C)=O)c2C)c(C)c1 | -3 | 1 | 4 | 1 | 16 | · | · | · | · | ·
O=C(Nc1ccc(Cl)cc1)Nc1cccc2nsnc12 | 0 | 21* | 0 | 21* | · | 15 | 15 | 0 | 35* | 36*
CCCCNc1c(-c2ccc(OC)c(SC3CCCCC3)c2)nc2cnccn12 | -1 | 40* | 2 | 21* | · | 16 | 20 | 3 | 29* | 42*
CC(C)(C)C(=O)Nc1ccc2c(c1)OCCOCCOc1cc(NC(=O)C(C)(C)C)ccc1OCCOCCO2 | 0 | -6 | 6 | 2 | 1 | · | · | · | · | ·
C=CCn1c(C)nnc1SCC(=O)Nc1cc(S(=O)(=O)N2CCCC2)ccc1Cl | · | -5 | 0 | -7 | · | · | · | · | · | ·

Compound activity: PubChem BioAssay, The Scripps Research Institute Molecular Screening Center
